# Results reported in the supplement of paper PMC3334620.
# In all, about 33,000 sequences were measured (“E-score (-0.5 to 0.5)”: median about -0.032, highest 2% from about 0.36 on). The sample holds the highest values, similar sequences and a random draw of the others, so the mix is not that of the screen.
# Target: T1, Sko1 (UniProt Q02100)
# T1 sequence: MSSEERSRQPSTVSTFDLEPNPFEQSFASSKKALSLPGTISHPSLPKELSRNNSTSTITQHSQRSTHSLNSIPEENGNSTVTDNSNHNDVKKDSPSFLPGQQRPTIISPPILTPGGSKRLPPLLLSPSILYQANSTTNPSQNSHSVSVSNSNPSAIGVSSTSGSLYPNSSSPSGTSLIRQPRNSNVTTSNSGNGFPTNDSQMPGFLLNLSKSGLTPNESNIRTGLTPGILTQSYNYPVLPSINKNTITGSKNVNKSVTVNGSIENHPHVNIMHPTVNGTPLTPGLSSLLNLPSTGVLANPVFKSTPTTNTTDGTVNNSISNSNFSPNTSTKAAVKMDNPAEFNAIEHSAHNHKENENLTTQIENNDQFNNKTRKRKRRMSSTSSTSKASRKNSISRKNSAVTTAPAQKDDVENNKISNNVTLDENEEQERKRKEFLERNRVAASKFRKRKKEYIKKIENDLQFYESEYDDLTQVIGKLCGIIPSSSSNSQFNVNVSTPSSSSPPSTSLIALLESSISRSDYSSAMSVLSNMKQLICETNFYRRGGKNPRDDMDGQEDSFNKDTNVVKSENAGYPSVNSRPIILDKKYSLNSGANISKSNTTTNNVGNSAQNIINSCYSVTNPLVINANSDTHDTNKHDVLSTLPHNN
# Test: PBM E-score (8-mer binding enrichment) (E-score (-0.5 to 0.5)); higher = stronger / more preferred TF binding
# Conditions: protein concentration: 200 nM; construct: GST-full length
# Procedure: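 Universal 'all 10-mer' protein binding microarrays (Agilent AMADID 015681) probed with GST-tagged S. cerevisiae TFs (full-length or DBD) made by in vitro transcription/translation (PURExpress), about 100-200 nM. Bound TF was detected with fluorescent anti-GST. Each ungapped 8-mer (which stands for itself and its reverse complement) is scored by the PBM enrichment score (E-score), a modified Wilcoxon-Mann-Whitney statistic from -0.5 to +0.5, computed with the Universal PBM Analysis Suite. Scale: above 0.35 generally sequence-specific binding.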
row,Sequence,PBM E-score
1,CTCACGAA,0.138
2,CCGCAATC,-0.102
3,CAGACGTC,0.322
4,ACGGCTCG,-0.0111
5,ACACGTAC,0.419
6,TACGTACA,0.477
7,ATCTCTAC,0.106
8,GCGTATAA,0.271
9,GGCGTACC,-0.0685
10,CAATGACA,0.229
11,ACATCAGA,0.122
12,GGATTCAC,-0.215
13,TCATTGAA,0.146
14,CCGCAATA,0.0923
15,AGTAGTCC,0.0244
16,GATGACGC,0.473
17,GAAGTTGC,-0.0684
18,CACGCAAA,0.26
19,CTAACGAA,0.0318
20,AATCCAAT,0.0698
21,CACGTCAC,0.482
22,ATAATGGA,0.068

row,Sequence,PBM E-score
1,TCACGCAA,0.384
2,ACCTTGTG,-0.0718
3,ATATGCCA,-0.0891
4,ATTAAGCG,0.0319
5,CGCACGTC,0.333
6,CTAGAATC,-0.0473
7,CTTGAATC,-0.0656
8,TACGTATA,0.483
9,CCCTGGCA,-0.34
10,CTTCCTAC,-0.225
11,AAGTACAT,0.237
12,AAACATCA,0.189
13,TCGTCAAA,0.281
14,AGGTCACG,0.0716
15,CGATTGTC,0.0842
16,ATGTACTG,-0.0689
17,ACGCCATC,0.376
18,CACTGCAG,-0.064
19,CCGTACCC,-0.335
20,ACGGTTCA,-0.126
21,AGCTGATC,-0.0352
22,GAGACGTA,0.394

row,Sequence,PBM E-score
1,AACGTGTA,0.247
2,CTGACGCA,0.403
3,GGGGCGAC,-0.228
4,ACTTAGTG,0.00172
5,CCGTCACG,0.152
6,CGACATCA,0.355
7,AATGACGC,0.478
8,CAGTGACA,0.0692
9,GGGCGTAA,-0.0261
10,ATTACGGA,0.287
11,ACGTACTG,0.412
12,ATCATATA,0.244
13,CGTAGGTC,0.284
14,GCGTACGA,0.238
15,ACGCACAT,0.387
16,GTCTATGA,0.238
17,AACGTCAA,0.424
18,CGCATCAG,-0.0566
19,CCTATACC,-0.227
20,TAACGTTA,0.302
21,CTCCAACC,-0.0963
22,ACTGCACA,-0.0526

row,Sequence,PBM E-score
1,ACGAGACT,0.0545
2,CTTCGTTA,0.161
3,CCCACGTC,0.402
4,AGTATATA,0.254
5,CACCAGCA,0.0552
6,ACGTAAAA,0.463
7,ATTAGGTC,0.207
8,CGATGTAA,0.175
9,ACGTAGGC,0.425
10,CTTACGAA,0.275
11,CGTCACCA,0.447
12,GACGTAGC,0.436
13,ATGCGTAC,0.291
14,AGCATCCA,-0.238
15,AAACACGC,0.316
16,CCGTTATC,-0.00855
17,ACGTATAG,0.437
18,CCTGCGTA,0.315
19,GCAAAGAC,0.00382
20,ACGTCGGC,0.348
